Data on 7 compounds can be found in PubChem BioAssay (EPA / NIEHS).

The source made the active and inactive calls. The calls were made as follows: active = hit-call score of the fitted dose curve at least 0.9, where 1 is the maximum; inactive = score below 0.9.

Assay [1] can be described thus: ATG_GRE_CIS: Attagene CIS-FACTORIAL HepG2 Assay for human Glucocorticoid Response Elements (GRE) (AID 2282947). To be noted: HepG2 GRE cis-reporter, Attagene multiplex mRNA; actives raise or lower the signal. An outline of the steps:
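Reporter transcripts read by RT-PCR with capillary electrophoresis fluorescence after a 24 h chemical exposure of HepG2 cells transiently transfected with multiple cis-element reporter units. Gain or loss fitted against DMSO.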

Assay [2] in a line: ATG_ISRE_CIS: Attagene CIS-FACTORIAL HepG2 Assay for human Interferon Regulatory Factor 1 (IRF1) binding to an Interferon-Stimulated Response Element (ISRE) (AID 2282948). To be noted: HepG2 ISRE cis-reporter (Attagene), mRNA transcription readout; actives raise or lower the signal. An outline of the steps: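 Endogenous transcription factor activity read as reporter transcript abundance via RT-PCR and capillary electrophoresis. HepG2 cells transiently transfected, 24 h chemical exposure. Gain or loss fitted against DMSO baseline.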

The nature of assay [3]: ATG_M_32_CIS: Attagene CIS-FACTORIAL HepG2 Assay for M32 Transcription Factor (Internal Marker) (AID 2282949).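 Also: background control marker of the multiplexed CIS panel rather than a real target.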 To be noted: HepG2 Attagene cis-factorial M32 reporter, mRNA; actives raise or lower the signal. An outline of the steps: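 HepG2 transfectants (cis-regulated reporter transcription units) dosed 24 h. Reporter mRNA by RT-PCR plus CE, analysed as gain or loss relative to DMSO.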

The nature of assay [4]: ATG_M_06_CIS: Attagene CIS-FACTORIAL HepG2 Assay for M06 Transcription Factor (Internal Marker) (AID 2282950). The settings on record: HepG2 Attagene CIS-FACTORIAL M06 internal marker reporter; actives raise or lower the signal. An outline of the steps:
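Measured 24 h post-dosing in transiently transfected HepG2 cells, this internal-marker endpoint reports reporter mRNA via RT-PCR with fluorescent primer extension and capillary electrophoresis. DMSO served as negative control and baseline for bidirectional fitting.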

Assay [5] addresses Hypoxia-inducible factor 1-alpha (Homo sapiens) (UniProt Q16665). Briefly: ATG_HIF1a_CIS: Attagene CIS-FACTORIAL HepG2 Assay for human Hypoxia Inducible Factor 1 (HIF1A) (AID 2282951). To be noted: HepG2 Attagene cis-factorial HIF1a reporter transcription; actives raise or lower the signal. In a few lines: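 Dosed 24 h, transfected HepG2 cells yielded total RNA whose reporter transcripts were RT-PCR-amplified and sized by capillary electrophoresis using fluorescent labelling; DMSO defined baseline, with gain and loss of signal both fitted.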

Assay [6] addresses Hepatocyte nuclear factor 6 (Homo sapiens) (UniProt Q9UBC0). Briefly: ATG_HNF6_CIS: Attagene CIS-FACTORIAL HepG2 Assay for human Hepatocyte Nuclear Factor 6 (HNF6) (AID 2282952). The settings on record: HepG2 Attagene cis-factorial HNF6 reporter transcription; actives raise or lower the signal. In a few lines:
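First, HepG2 cells were transfected with the multiplexed cis reporter library and dosed with chemical for 24 h. Next, RNA was reverse-transcribed, PCR-amplified and fluorescently labelled. Finally, HpaI-digested fragments were read by capillary electrophoresis.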

Assay [7] concerns the target Heat shock factor protein 1 (Homo sapiens) (UniProt Q00613). Briefly: ATG_HSE_CIS: Attagene CIS-FACTORIAL HepG2 Assay for human Heat Shock Transcription Factor 1 (HSE) (AID 2282953). To be noted: HepG2 HSE cis-reporter, Attagene RNA transcription; actives raise or lower the signal. In a few lines: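 Reporter mRNA induction in HepG2 is measured 24 h after dosing, using transiently transfected multiplexed cis-regulated reporter units. Signal comes from capillary electrophoresis of labelled RT-PCR products, with DMSO as negative control.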

Assay [8] in a line: ATG_MRE_CIS: Attagene CIS-FACTORIAL HepG2 Assay for human Metal Responsive Element (MRE) (AID 2282954). The settings on record: HepG2 MRE cis-reporter transcription, Attagene multiplex; actives raise or lower the signal. In a few lines: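 Endogenous MRE-dependent transcription read as reporter mRNA in transiently transfected human HepG2 cells at 24 h. RNA reverse-transcribed, PCR-amplified, labelled and resolved by capillary electrophoresis; gain or loss relative to DMSO.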

Assay [9] can be described thus: ATG_PBREM_CIS: Attagene CIS-FACTORIAL HepG2 Assay for human Phenobarbital-responsive Enhancer Module (PBREM) (AID 2282955). To be noted: HepG2 PBREM cis-reporter, Attagene multiplexed transcription; actives raise or lower the signal. An outline of the steps:
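Transfected liver-derived HepG2 cells exposed 24 h; PBREM reporter transcript quantified via RT-PCR and capillary electrophoresis, with activity in either direction referenced to DMSO.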

Assay [10] deals with Paired box protein Pax-6 (Homo sapiens) (UniProt P26367). Briefly: ATG_Pax6_CIS: Attagene CIS-FACTORIAL HepG2 Assay for human Paired Box 6 (PAX6) (AID 2282956). To be noted: HepG2 CIS-FACTORIAL PAX6 reporter transcription, RNA readout; actives raise or lower the signal. In a few lines:
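Read-out is reporter transcript level, measured by RT-PCR with fluorescent primer extension and capillary electrophoresis after 24 h dosing of transfected HepG2 cells. Activity in either direction fitted relative to DMSO control.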

Assay [11] can be described thus: ATG_PXRE_CIS: Attagene CIS-FACTORIAL HepG2 Assay for human Pregnane X Receptor Element (PXRE) (AID 2282957). To be noted: HepG2 Attagene CIS-FACTORIAL PXRE reporter, mRNA; actives raise or lower the signal. In a few lines: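 After a 24 h chemical incubation, total RNA from transfected HepG2 cells was reverse-transcribed and reporter cDNA amplified, FAM-labeled, HpaI-digested and sized by capillary electrophoresis. DMSO served as baseline for bidirectional curve fitting.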

Assay [12] in a line: ATG_Sox_CIS: Attagene CIS-FACTORIAL HepG2 Assay for human SRY-box transcription factor (SOX) (AID 2282960). To be noted: HepG2 Attagene cis-factorial SOX reporter, mRNA; actives raise or lower the signal. An outline of the steps: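 Gain- or loss-of-signal endpoint, fitted bidirectionally with DMSO as negative control. Based on reporter mRNA from transfected HepG2 cells harvested 24 h post-treatment and quantified via RT-PCR and capillary electrophoresis.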

The target in assay [13] is Transcription factor Sp1 (Homo sapiens) (UniProt P08047). Briefly: ATG_Sp1_CIS: Attagene CIS-FACTORIAL HepG2 Assay for human Specificity Protein 1 (Sp1) (AID 2282961). To be noted: HepG2 Sp1 cis-reporter transcription, actives raise or lower the signal. In a few lines: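 Endpoint reflects endogenous Sp1 transcriptional activity, not an exogenous fusion protein: HepG2 cells with transfected cis-regulated reporters, 24 h dosing, RT-PCR/capillary electrophoresis mRNA read-out, DMSO-normalised bidirectional fit.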

Assay [14] can be described thus: ATG_SREBP_CIS: Attagene CIS-FACTORIAL HepG2 Assay for human Sterol Regulatory Element Binding (SREBP) (AID 2282962). To be noted: HepG2 Attagene cis-factorial SREBP reporter, mRNA; actives raise or lower the signal. In a few lines:
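Endogenous SREBP activity read as cis-element-driven reporter transcript in transiently transfected HepG2, 24 h post-dosing; quantified via RT-PCR plus capillary electrophoresis of fluorescent fragments. Gain or loss of signal fitted relative to DMSO baseline.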

Assay [15] in a line: ATG_TA_CIS: Attagene CIS-FACTORIAL HepG2 Assay for human TA Basal Promoter (AID 2282964). The settings on record: HepG2 Attagene CIS-factorial TA basal promoter reporter; actives raise or lower the signal. An outline of the steps:
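Cis-factorial format in HepG2: reporters report endogenous factors, not chimeric Gal4 fusions. After 24 h treatment, reporter transcripts were measured by RT-PCR-capillary electrophoresis fluorescence, analysed bidirectionally versus DMSO.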

A short description of assay [16]: ATG_TCF_b_cat_CIS: Attagene CIS-FACTORIAL HepG2 Assay for human T-Cell-Factor with beta-catenin (TCF/b-cat) (AID 2282965). To be noted: HepG2 TCF/beta-catenin cis-reporter transcription, actives raise or lower the signal. In a few lines: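 Endogenous TCF/LEF activity read as reporter transcript level via RT-PCR and capillary electrophoresis fluorescence in transfected HepG2, 24 h exposure; gain or loss of signal fitted against DMSO controls.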

Assay [17] can be described thus: ATG_RORE_CIS: Attagene CIS-FACTORIAL HepG2 Assay for human RAR-related Orphan Receptor Element (RORE) (AID 2282959). To be noted: HepG2 Attagene cis-factorial RORE reporter, mRNA; actives raise or lower the signal. In a few lines: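 Transiently transfected HepG2 reporter cells were treated 24 h. Reporter transcripts were detected by RT-PCR and capillary electrophoresis, with bidirectional fitting against DMSO.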

For assay [18], the target named is Signal transducer and activator of transcription 3 (Homo sapiens) (UniProt P40763). Briefly: ATG_STAT3_CIS: Attagene CIS-FACTORIAL HepG2 Assay for human Signal Transducer and Activator of Transcription 3 (STAT3) (AID 2282963). To be noted: HepG2, Attagene cis-factorial STAT3 reporter transcription; actives raise or lower the signal. In a few lines:
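Readout is reporter transcript quantified by RT-PCR and capillary electrophoresis, with 6-FAM primer extension and HpaI digestion. Total RNA is taken 24 h after dosing transiently transfected HepG2 carrying cis-regulated reporter units. Bidirectional fit against DMSO.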

The target in assay [19] is Bile acid receptor (Homo sapiens) (UniProt Q96RI1). Briefly: ATG_IR1_CIS: Attagene CIS-FACTORIAL HepG2 Assay for human Nuclear Receptor Subfamily 1 Group H Member 4 (NR1H4), IR1 submotif (AID 2282946). The settings on record: IR1 reporter transcription, actives raise or lower the signal. An outline of the steps: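 HepG2 cells transiently transfected with multiplexed cis-element reporter units read endogenous transcription factor activity. After 24 h compound exposure, reporter mRNA was quantified by RT-PCR, fluorescent labelling, HpaI digestion and capillary electrophoresis; bidirectional fitting versus DMSO baseline.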
Sequence of Bile acid receptor (Homo sapiens) (Q96RI1 whole entry, looked up): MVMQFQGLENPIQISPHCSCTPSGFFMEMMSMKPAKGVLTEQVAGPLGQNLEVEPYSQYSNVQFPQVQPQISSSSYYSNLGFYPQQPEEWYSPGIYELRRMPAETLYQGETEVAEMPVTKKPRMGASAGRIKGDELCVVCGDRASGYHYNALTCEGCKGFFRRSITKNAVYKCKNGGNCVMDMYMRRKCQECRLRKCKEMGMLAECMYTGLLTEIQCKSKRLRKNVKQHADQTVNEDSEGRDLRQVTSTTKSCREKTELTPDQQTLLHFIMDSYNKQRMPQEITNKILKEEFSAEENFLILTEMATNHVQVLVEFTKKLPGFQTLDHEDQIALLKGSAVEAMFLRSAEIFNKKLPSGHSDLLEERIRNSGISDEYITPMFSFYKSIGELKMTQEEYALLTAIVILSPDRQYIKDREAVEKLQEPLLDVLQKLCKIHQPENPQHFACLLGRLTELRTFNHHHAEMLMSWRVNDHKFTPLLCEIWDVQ

Sequence of Transcription factor Sp1 (Homo sapiens) (P08047 whole entry, looked up, the tested form may be a part): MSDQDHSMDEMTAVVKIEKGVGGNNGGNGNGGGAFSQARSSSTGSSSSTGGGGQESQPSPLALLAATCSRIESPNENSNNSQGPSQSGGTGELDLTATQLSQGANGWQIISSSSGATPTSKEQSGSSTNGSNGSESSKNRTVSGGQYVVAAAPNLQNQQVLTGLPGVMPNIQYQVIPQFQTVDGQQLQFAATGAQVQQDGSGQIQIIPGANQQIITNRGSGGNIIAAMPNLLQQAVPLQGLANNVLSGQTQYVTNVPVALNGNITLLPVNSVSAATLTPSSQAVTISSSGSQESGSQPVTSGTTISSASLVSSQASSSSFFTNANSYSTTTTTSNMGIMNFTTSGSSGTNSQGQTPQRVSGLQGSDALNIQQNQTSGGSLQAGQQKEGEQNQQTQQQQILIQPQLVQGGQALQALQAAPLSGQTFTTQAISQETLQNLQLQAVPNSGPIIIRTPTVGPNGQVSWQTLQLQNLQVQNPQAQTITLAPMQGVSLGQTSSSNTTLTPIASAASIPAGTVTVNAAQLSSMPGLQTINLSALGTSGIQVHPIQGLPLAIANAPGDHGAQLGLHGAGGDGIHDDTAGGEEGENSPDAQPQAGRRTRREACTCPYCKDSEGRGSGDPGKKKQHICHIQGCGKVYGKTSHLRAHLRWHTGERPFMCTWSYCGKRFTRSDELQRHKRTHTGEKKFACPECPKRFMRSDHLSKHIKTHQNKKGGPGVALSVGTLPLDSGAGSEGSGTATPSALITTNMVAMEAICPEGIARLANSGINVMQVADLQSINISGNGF
Sequence of Heat shock factor protein 1 (Homo sapiens) (Q00613 whole entry, looked up): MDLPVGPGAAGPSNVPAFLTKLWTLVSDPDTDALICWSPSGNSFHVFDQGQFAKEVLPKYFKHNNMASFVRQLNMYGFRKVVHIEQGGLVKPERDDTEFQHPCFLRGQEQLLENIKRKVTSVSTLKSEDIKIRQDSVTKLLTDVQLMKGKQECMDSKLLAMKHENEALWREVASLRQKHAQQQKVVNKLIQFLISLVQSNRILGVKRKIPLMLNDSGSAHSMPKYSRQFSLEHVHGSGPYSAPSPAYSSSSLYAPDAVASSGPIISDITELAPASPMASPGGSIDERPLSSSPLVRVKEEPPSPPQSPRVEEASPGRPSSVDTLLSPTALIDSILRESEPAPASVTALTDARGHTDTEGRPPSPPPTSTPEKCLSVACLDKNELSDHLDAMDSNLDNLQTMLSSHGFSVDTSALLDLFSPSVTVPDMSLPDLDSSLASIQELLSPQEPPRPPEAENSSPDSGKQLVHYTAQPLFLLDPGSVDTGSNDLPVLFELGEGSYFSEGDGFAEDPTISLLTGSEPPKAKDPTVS
Sequence of Hypoxia-inducible factor 1-alpha (Homo sapiens) (Q16665 whole entry, looked up): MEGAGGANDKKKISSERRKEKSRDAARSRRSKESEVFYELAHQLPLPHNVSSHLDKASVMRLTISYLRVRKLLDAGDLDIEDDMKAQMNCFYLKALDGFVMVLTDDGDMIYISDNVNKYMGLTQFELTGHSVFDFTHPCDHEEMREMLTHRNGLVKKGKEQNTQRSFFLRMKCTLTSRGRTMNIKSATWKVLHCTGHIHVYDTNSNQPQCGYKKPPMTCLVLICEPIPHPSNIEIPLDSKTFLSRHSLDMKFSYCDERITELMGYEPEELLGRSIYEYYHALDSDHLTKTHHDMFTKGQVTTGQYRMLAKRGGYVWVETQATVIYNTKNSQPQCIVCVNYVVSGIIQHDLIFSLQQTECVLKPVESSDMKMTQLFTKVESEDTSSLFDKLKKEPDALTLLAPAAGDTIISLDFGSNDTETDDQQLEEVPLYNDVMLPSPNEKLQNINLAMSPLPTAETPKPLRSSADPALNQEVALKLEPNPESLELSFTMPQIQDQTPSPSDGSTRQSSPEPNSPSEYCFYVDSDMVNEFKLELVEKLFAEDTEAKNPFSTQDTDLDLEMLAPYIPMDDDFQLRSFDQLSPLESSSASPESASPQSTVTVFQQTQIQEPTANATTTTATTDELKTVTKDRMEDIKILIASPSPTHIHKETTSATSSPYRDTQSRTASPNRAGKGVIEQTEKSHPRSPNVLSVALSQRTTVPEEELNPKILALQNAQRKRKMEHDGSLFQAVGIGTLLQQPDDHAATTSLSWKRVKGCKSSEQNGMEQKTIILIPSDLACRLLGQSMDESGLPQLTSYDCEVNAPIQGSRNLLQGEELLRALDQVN
Sequence of Signal transducer and activator of transcription 3 (Homo sapiens) (P40763 whole entry, looked up): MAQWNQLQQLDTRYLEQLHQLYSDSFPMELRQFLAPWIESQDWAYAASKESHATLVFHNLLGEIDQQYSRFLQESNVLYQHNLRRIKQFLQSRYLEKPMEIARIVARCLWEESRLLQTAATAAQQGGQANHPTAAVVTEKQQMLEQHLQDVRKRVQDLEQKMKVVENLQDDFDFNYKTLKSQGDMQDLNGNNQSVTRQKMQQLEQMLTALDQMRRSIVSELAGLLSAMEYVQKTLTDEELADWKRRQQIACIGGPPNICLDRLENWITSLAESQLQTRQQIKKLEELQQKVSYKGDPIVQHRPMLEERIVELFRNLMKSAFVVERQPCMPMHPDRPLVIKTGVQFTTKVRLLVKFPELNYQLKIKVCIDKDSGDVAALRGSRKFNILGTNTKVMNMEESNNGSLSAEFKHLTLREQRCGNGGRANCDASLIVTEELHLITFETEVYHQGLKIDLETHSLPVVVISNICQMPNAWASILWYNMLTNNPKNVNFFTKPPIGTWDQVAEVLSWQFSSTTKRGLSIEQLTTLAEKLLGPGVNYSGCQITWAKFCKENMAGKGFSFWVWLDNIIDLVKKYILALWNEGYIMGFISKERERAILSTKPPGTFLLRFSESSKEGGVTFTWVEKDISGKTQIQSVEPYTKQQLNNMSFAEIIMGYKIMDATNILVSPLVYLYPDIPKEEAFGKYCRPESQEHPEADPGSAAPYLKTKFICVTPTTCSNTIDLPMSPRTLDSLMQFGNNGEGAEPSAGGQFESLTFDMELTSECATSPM
Sequence of Paired box protein Pax-6 (Homo sapiens) (P26367 whole entry, looked up): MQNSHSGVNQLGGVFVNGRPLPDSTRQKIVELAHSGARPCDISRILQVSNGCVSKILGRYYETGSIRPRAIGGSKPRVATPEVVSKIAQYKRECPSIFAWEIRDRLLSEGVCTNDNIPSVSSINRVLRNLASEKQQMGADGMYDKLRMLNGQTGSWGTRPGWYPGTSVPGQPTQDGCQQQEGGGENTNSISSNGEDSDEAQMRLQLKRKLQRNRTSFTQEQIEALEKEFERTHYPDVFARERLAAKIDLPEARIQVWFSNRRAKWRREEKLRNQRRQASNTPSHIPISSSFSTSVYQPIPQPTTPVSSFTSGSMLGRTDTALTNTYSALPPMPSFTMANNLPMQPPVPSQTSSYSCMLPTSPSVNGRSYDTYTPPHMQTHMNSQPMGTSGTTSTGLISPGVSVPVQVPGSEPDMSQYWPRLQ
Sequence of Hepatocyte nuclear factor 6 (Homo sapiens) (Q9UBC0 whole entry, looked up, the tested form may be a part): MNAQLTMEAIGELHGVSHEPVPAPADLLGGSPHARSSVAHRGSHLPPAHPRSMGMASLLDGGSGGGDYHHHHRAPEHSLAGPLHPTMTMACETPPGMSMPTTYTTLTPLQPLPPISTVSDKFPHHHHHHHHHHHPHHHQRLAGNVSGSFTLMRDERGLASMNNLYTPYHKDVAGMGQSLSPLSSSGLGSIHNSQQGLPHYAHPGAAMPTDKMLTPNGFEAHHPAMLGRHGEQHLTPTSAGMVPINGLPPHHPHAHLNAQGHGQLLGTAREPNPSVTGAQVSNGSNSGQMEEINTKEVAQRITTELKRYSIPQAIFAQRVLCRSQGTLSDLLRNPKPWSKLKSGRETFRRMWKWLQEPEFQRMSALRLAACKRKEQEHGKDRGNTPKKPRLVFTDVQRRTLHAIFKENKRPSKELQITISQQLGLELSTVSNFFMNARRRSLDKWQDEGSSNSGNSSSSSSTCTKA

As for `CNC(=O)Oc1cccc2c1OC(C)(C)C2`, the outcome in assay [1], in assay [2], in [3], in assay [4], in assay [5] and in assay [6] was inactive. For the same compound, the outcome in assay [7], in [8], in [9], in assay [10], in assay [12] and in assay [13] was inactive. Besides, the call in [14], in assay [15] and in assay [16] was inactive. Also, the AC50 in assay [11] is 17.1 µM (active).
For the compound `CCCCCCCCCCCCCN1CC(C)OC(C)C1` (configuration not stated), the result in assay [1], in assay [2], in assay [3], in [4], in [5] and in assay [6] was inactive. The call in [7], in [8], in [17], in assay [12], in [13] and in [14] was inactive. In addition, the result in assay [15] and in assay [16] was inactive. In addition, the AC50 in [11] was 8 µM (active).
As for `COC(=O)Nc1nc2ccccc2[nH]1`, the result in [1], in assay [2], in assay [3], in assay [4], in assay [5] and in assay [6] was inactive. Besides, the result in assay [7], in assay [8], in assay [9], in assay [10], in assay [11] and in assay [17] was inactive. The result in assay [12], in assay [13], in assay [14], in [18], in assay [15] and in assay [16] was inactive.
`[As]#[In]`: the result in assay [1], in [2], in assay [3], in assay [4], in assay [5] and in [6] was inactive. Further, the outcome in assay [7], in [8], in assay [9], in assay [10], in [17] and in assay [12] was inactive. For the same compound, the result in [13], in assay [14], in assay [15] and in assay [16] was inactive. Also, in assay [11], the AC50 was 49.9 µM (active).
On to `c1ccc(N=Nc2ccccc2)cc1`, for which the outcome in [1], in assay [2], in assay [3], in assay [4], in assay [5] and in assay [6] was inactive. For the same compound, the compound was classed as inactive in [7], in assay [8], in assay [9], in assay [10], in [11] and in assay [17]. In addition, the compound was classed as inactive in assay [12], in assay [13], in assay [14], in assay [18], in assay [15] and in [16].
As for `OCCOCCO`, the call in assay [19], in assay [1], in assay [2], in assay [3], in [5] and in assay [6] was inactive. In addition, the compound was classed as inactive in assay [8], in assay [9], in assay [10], in [11], in [17] and in assay [12]. In addition, the outcome in [13], in [14], in assay [15] and in [16] was inactive.
For `CC(C)COC(=O)c1ccccc1C(=O)OCC(C)C`, the compound was classed as inactive in [19], in [1], in assay [3], in assay [5], in assay [6] and in assay [7]. The compound was classed as inactive in [12], in assay [13], in [14], in [18] and in [16]. Besides, the half-maximal activity concentration (AC50) in assay [2] was 167 µM (active); in assay [8], 109 µM (active); in assay [10], 100 µM (active); in assay [11], 26.1 µM (active); in assay [17] it was 44.3 µM (active); in [15], 56.4 µM (active).
